Where “and” joins values, the source holds several entries; their conditions need not be identical. Equal entries are not always repeated. Inconclusive results are not listed. Where a call stands in place of a potency, no number is given. Where a structure was tested more than once in an assay, its records may differ in their call. Calls of active or inactive are those of the source. Calls come from the whole dose curve; as a rule, active = well fitted curve in the direction sought with a large enough effect in the repeat runs; inconclusive = weak or mixed curves; inactive = no such curve, though single readings can be large; an effect the other way counts as inactive or inconclusive.
What was measured:
[1] = A CellTox Green Cytotoxicity Assay to monitor cytotoxicity in HEK293 cells - 32 hour (AID 1224881); note: nearly all actives have a fitted effect of over 40% in size
In short: (§1)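 HEK293 cells premixed with CellTox Green dye were seeded at 600 cells/well and left 5 h at 37 C/5% CO2 before pin transfer of 23 nL compound in DMSO. Fluorescence from dye bound to dead-cell DNA was read during 40 h treatment.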

[2] = A CellTox Green Cytotoxicity Assay to monitor cytotoxicity in HepG2 cells - 0 hour (AID 1224882); note: nearly all actives have a fitted effect of over 35% in size
In short: (§2)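 HepG2 cells were seeded together with the CellTox Green dye at 600 cells/well, left 5 h at 37 C/5% CO2, then given compounds in DMSO. Fluorescence from dye bound to dead-cell DNA was read repeatedly over 40 h of treatment at 37 C.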

[3] = A CellTox Green Cytotoxicity Assay to monitor cytotoxicity in HepG2 cells - 32 hour (AID 1224883); note: nearly all actives have a fitted effect of over 50% in size; note: potency is the fitted concentration of half-maximal effect
In short: as §2

[4] = A CellTox Green Cytotoxicity Assay to monitor cytotoxicity in HEK293 cells - 8 hour (AID 1224884); note: nearly all actives have a fitted effect of over 35% in size; note: potency is the fitted concentration of half-maximal effect
In short: as §1

[5] = qHTS RealTime-Glo MT Cell Viability Assay in HepG2 cells - 16 hour (AID 1224885); note: nearly all actives have a fitted effect of over 50% in size
In short: (§3)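 Cells + NanoLuc/prosubstrate dispensed (600 cells/well) → 5 h at 37 C/5% CO2 → compounds in DMSO transferred → 40 h incubation at 37 C, luminescence read at 0, 8, 16, 24, 32, 40 h.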

[6] = qHTS RealTime-Glo MT Cell Viability Assay in HEK293 cells - 24 hour (AID 1224886); note: nearly all actives have a fitted effect of over 50% in size; note: potency is the fitted concentration of half-maximal effect
In short: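 Tox21 10K qHTS, HEK293, 600 cells/well, RealTime-Glo reagent co-dispensed with cells; 5 h preincubation, compound by pintool, 37 C, luminescence at 0–40 h.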

[7] = qHTS RealTime-Glo MT Cell Viability Assay in HEK293 cells - 8 hour (AID 1224887); note: nearly all actives have a fitted effect of over 50% in size; note: potency is the fitted concentration of half-maximal effect
In short: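 HEK293 cells mixed with RealTime-Glo reagents (NanoLuc plus cell-permeant prosubstrate) at 600 cells/well, preincubated 5 h at 37 C/5% CO2, then given 23 nL compound in DMSO. Nonlytic luminescence from viable cells was read at 0, 8, 16, 24, 32 and 40 h.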

[8] = qHTS RealTime-Glo MT Cell Viability Assay in HepG2 cells - 0 hour (AID 1224889); note: nearly all actives have a fitted effect of over 50% in size
In short: as §3

[9] = A CellTox Green Cytotoxicity Assay to monitor cytotoxicity in HepG2 cells - 8 hour (AID 1224890); note: nearly all actives have a fitted effect of over 45% in size
In short: as §2

[10] = A CellTox Green Cytotoxicity Assay to monitor cytotoxicity in HEK293 cells - 16 hour (AID 1224888); note: nearly all actives have a fitted effect of over 35% in size
In short: as §1

SMILES | Potency [1] | Potency [2] | Potency [3] | Potency [4] | Potency [5] | Potency [6] | Potency [7] | Potency [8] | Potency [9] | Potency [10]
O=C(O)c1ccccc1 | inactive | inactive | inactive | inactive | inactive | inactive | inactive | inactive | inactive | 
C[C@](N)(Cc1ccc(O)c(O)c1)C(=O)O | inactive | inactive | inactive | inactive | inactive | inactive | inactive | inactive | inactive | inactive
Nc1ccc(S(N)(=O)=O)cc1 | inactive | inactive | inactive | inactive | inactive | inactive | inactive | inactive | inactive | inactive
NC(=O)c1cccnc1 | inactive | inactive | inactive | inactive | inactive | inactive | inactive | inactive | inactive | 
Oc1ccccc1 | inactive | inactive | inactive | inactive |  | inactive | inactive | inactive | inactive | inactive
CC(C)NCC(O)c1ccc(O)c(O)c1 (centres undefined) | inactive | inactive | inactive | inactive |  | 48.4 µM (active) and inactive | inactive | inactive | inactive | inactive
COc1cccc(O)c1O | inactive | inactive | inactive | inactive | inactive |  |  | inactive | inactive | 
CS(=O)(=O)OCCCCOS(C)(=O)=O | inactive | inactive | inactive | inactive | inactive | inactive | inactive | inactive | inactive | inactive
CC(C)c1c(C(=O)Nc2ccccc2)c(-c2ccccc2)c(-c2ccc(F)cc2)n1CC[C@@H](O)C[C@@H](O)CC(=O)O | inactive | inactive | 2.98 µM (active) and 10.2 µM (active) and 6.01 µM (active) | inactive | inactive | inactive |  | inactive | inactive | inactive
CN1[C@@H]2CC(OC(=O)[C@H](CO)c3ccccc3)C[C@H]1[C@@H]1O[C@@H]12 (some centres undefined) | inactive | inactive | inactive | inactive | inactive | inactive | inactive | inactive | inactive | 
COc1ccc(C(Cl)=C(c2ccc(OC)cc2)c2ccc(OC)cc2)cc1 | inactive | inactive | inactive | inactive and 43.6 µM (active) | inactive | inactive | inactive | inactive | inactive | inactive
Nc1ccc(O)c([N+](=O)[O-])c1 | inactive | inactive | inactive | inactive | inactive |  | inactive |  | inactive | inactive
CCCCOC(=O)c1ccc(O)cc1 | inactive | inactive | inactive | inactive | inactive | 22.1 µM (active) and 19.5 µM (active) | inactive | inactive | inactive | 
C=C1CC[C@H](O)C/C1=C\C=C1/CCC[C@]2(C)[C@@H]([C@H](C)CCCC(C)C)CC[C@@H]12 | inactive | inactive | inactive | inactive | inactive | 43.2 µM (active) | 24.3 µM (active) |  | inactive | 
CCCc1cc(=O)[nH]c(=S)[nH]1 | inactive | inactive | inactive | inactive | inactive | inactive | inactive | inactive | inactive | inactive
CC(=O)C(=O)O | inactive | inactive | inactive | inactive | inactive | inactive | inactive | inactive | inactive | inactive
CNNCc1ccc(C(=O)NC(C)C)cc1 | inactive | inactive | 24.5 µM (active) and 19.5 µM (active) | inactive | inactive | inactive | inactive | inactive | inactive | 
CC(=O)CC(c1ccccc1)c1c(O)c2ccccc2oc1=O (centres undefined) | inactive | inactive | inactive | inactive | inactive | inactive | inactive | inactive | inactive | 
NS(=O)(=O)c1cc2c(cc1Cl)NCNS2(=O)=O | inactive | inactive | inactive | inactive | inactive | inactive | inactive | inactive | inactive | inactive
